From ChEMBL document CHEMBL1961873, “Compounds: GSK PKIS; Assays: Nanosyn kinase panel” (2012) come the findings set out here.

Broadly, the inhibition is the relative decrease from the control value, in per cent.

The target of experiment [1] is MAP/microtubule affinity-regulating kinase 3 (Homo sapiens) (UniProt P27448). Conditions: at 1 µM.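 Note: reported values are averaged percent inhibition of MARK3.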
Experiment [2] deals with T1, MAP/microtubule affinity-regulating kinase 4 (Homo sapiens) (UniProt Q96L34).
T1 sequence (whole entry): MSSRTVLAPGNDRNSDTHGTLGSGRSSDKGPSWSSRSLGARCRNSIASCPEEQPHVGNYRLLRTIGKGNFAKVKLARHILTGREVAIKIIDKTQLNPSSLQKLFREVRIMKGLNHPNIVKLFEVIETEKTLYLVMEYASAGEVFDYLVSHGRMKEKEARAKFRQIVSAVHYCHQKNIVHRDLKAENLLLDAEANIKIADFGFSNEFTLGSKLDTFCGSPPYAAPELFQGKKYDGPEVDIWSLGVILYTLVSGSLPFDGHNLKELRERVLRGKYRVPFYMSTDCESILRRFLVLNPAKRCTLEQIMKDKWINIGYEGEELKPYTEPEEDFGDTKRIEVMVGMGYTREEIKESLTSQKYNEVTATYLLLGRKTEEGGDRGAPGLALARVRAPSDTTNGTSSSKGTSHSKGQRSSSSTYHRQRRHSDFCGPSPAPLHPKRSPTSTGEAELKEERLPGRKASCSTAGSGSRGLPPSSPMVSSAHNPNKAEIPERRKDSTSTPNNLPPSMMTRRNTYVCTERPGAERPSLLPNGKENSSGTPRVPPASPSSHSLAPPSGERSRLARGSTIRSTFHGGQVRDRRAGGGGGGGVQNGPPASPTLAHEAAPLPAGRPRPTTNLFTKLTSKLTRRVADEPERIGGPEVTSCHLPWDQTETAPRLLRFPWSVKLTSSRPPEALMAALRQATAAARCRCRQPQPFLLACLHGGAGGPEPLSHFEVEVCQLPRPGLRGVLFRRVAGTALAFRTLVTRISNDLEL
Conditions: at 0.1 µM.

For experiment [3], the target named is T1, MAP/microtubule affinity-regulating kinase 4 (Homo sapiens). Conditions: at 1 µM.
The target in experiment [4] is Maternal embryonic leucine zipper kinase (Homo sapiens) (UniProt Q14680). Conditions: at 0.1 µM.
The target is the same in experiment [5]. Conditions: at 1 µM.
The target in experiment [6] is MAP kinase-interacting serine/threonine-protein kinase 1 (Homo sapiens) (UniProt Q9BUB5). Conditions: at 0.1 µM.
Experiment [7] shares this target. Conditions: at 1 µM.
The target of experiment [8] is MAP kinase-interacting serine/threonine-protein kinase 2 (Homo sapiens) (UniProt Q9HBH9). Conditions: at 0.1 µM.
Experiment [9] shares this target. Conditions: at 1 µM.
Experiment [10] concerns the target Serine/threonine-protein kinase MARK2 (Homo sapiens) (UniProt Q7KZI7). Conditions: at 0.1 µM.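 Note: mean percent inhibition of PAR-1Balpha kinase activity, reported from the GSK PKIS screen.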

MAP kinase-interacting serine/threonine-protein kinase 1 (Homo sapiens), sequence (Q9BUB5 whole entry, looked up): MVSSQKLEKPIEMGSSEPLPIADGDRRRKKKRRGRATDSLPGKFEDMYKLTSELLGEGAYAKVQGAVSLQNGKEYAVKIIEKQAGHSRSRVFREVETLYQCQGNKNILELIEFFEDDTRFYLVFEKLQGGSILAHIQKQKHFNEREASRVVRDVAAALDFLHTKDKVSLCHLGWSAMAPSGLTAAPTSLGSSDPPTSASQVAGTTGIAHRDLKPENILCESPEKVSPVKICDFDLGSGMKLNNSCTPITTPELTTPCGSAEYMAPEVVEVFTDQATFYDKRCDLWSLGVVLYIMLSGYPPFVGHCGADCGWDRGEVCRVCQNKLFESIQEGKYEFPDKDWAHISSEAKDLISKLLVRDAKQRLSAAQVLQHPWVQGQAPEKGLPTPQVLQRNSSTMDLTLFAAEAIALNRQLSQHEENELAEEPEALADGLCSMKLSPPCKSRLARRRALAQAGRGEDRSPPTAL
MAP kinase-interacting serine/threonine-protein kinase 2 (Homo sapiens), sequence (Q9HBH9 whole entry, looked up): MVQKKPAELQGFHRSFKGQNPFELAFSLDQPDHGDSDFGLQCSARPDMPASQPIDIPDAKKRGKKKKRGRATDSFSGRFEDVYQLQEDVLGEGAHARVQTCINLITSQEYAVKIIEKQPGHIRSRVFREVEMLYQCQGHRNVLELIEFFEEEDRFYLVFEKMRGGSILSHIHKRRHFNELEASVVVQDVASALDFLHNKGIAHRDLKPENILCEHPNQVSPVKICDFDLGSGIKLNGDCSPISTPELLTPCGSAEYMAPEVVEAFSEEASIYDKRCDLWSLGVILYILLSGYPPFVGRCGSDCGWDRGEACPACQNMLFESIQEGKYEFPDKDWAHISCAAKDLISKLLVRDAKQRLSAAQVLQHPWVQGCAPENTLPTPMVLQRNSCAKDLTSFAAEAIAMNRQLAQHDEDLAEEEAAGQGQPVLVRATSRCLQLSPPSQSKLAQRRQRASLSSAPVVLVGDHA
Maternal embryonic leucine zipper kinase (Homo sapiens), sequence (Q14680 whole entry, looked up): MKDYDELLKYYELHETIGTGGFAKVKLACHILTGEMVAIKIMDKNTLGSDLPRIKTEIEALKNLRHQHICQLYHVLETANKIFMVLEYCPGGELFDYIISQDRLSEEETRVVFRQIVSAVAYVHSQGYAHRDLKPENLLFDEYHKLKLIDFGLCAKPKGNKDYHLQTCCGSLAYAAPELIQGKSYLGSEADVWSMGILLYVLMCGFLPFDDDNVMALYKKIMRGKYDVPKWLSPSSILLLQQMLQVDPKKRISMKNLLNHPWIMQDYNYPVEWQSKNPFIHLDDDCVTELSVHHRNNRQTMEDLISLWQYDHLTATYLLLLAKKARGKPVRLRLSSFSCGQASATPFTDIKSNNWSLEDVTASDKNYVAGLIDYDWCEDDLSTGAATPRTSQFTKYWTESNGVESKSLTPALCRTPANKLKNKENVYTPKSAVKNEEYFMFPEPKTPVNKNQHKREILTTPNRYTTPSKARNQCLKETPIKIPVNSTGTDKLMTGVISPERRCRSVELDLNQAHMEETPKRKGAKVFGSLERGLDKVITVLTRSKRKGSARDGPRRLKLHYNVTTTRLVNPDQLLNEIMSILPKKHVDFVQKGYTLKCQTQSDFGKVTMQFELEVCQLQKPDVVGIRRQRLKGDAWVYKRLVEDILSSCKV
Serine/threonine-protein kinase MARK2 (Homo sapiens), sequence (Q7KZI7 whole entry): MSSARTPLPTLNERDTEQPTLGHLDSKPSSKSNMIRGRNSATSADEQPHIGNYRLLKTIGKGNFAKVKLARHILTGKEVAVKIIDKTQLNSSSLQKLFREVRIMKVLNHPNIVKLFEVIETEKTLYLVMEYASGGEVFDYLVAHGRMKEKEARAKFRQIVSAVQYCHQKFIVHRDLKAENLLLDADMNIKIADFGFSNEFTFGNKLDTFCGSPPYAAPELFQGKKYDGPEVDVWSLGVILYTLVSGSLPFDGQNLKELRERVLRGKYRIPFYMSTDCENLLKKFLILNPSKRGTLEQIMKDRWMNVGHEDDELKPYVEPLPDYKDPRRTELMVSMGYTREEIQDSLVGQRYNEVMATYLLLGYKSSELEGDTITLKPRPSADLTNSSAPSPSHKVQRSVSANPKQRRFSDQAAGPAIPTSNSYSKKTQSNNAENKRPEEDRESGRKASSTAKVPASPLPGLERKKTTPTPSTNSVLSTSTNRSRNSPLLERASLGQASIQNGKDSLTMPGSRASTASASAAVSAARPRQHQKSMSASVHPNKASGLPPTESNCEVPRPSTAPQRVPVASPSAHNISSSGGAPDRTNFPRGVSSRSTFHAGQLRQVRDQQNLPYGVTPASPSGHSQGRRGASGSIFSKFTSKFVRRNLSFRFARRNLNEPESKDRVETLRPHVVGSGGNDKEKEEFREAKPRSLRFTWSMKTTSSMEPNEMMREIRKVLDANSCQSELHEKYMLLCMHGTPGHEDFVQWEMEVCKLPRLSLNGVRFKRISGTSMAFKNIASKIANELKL
MAP/microtubule affinity-regulating kinase 3 (Homo sapiens), sequence (P27448 whole entry, looked up): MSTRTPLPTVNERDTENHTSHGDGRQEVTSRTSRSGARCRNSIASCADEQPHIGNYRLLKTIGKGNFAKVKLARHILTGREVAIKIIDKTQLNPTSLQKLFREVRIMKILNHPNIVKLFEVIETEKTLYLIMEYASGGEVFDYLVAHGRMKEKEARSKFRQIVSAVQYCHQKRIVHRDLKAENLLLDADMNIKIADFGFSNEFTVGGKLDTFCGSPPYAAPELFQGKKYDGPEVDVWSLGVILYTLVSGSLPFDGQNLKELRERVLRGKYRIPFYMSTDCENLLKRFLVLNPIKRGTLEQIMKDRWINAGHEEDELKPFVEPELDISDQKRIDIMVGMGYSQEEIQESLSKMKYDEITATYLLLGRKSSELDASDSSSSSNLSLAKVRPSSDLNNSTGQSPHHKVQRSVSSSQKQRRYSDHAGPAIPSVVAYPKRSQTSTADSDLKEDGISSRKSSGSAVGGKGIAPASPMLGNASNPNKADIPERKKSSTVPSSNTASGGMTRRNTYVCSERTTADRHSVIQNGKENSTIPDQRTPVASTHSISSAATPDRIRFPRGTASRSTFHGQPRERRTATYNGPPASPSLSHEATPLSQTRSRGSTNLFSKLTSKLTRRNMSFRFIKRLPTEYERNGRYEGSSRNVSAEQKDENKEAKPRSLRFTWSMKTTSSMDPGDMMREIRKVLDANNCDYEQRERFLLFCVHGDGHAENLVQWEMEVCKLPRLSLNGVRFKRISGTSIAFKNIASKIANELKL

Turning to `NS(=O)(=O)c1ccc(NC=C2C(=O)Nc3ccc4ncsc4c32)cc1`, the inhibition was 60.7% in experiment [1]; 21% in experiment [2]; 58.7% in experiment [3]; 62.7% in experiment [4]; 94.4% in [5]; 9.09% in [6]. Also, the inhibition in experiment [7] stood at 39.2%; in [8] it was 3.84%; in experiment [9] it was 18.1%; in experiment [10], 14%.

Take `Cc1ccc2c(-c3ccnc(Nc4ccc5c(c4)OCCO5)n3)c(-c3ccc(C(F)(F)F)cc3)nn2n1`: the inhibition was 5.36% in experiment [1]; 1.96% in experiment [2]; 3.07% in experiment [3]; -1.46% in [4]; 0.19% in [5]; 0.37% in experiment [6]. For the same molecule, the inhibition was -0.05% in experiment [7], 0.66% in experiment [8], 1.73% in experiment [9] and -0.06% in experiment [10].

On to `COC(=O)c1ccc2c(c1)C(=Cc1cc(Br)c(O)c(Br)c1)C(=O)N2`, for which the inhibition in experiment [1] came to 3.71%; in experiment [2], 0.93%; in experiment [3] it was 5.08%; in experiment [4] it was 6.21%; in [5], 22.2%; in [6], 1.07%. The inhibition was 5.73% in experiment [7], 2.35% in experiment [8], 19% in experiment [9] and 0.84% in experiment [10].

Consider `Cc1ccc(Nc2ccnc(Nc3cccc(C(N)=O)c3)n2)cc1O`, for which the inhibition is 12.5% in experiment [1]; 1.68% in experiment [2]; 6.22% in experiment [3]; 2.96% in [4]; 7.7% in [5]; 2.87% in experiment [6]. Besides, the inhibition in [7] turned out to be 13.4%; in experiment [8] it was 2.08%; in experiment [9], 16.7%; in experiment [10], 0.4%.

For `c1ccc(Nc2ncc(-c3ccccc3)o2)cc1`, the inhibition in experiment [1] is 4.02%; in [2], 2.77%; in experiment [3], 4.32%; in experiment [4], 5.53%; in experiment [5], 9.84%; in experiment [6] it was 1.77%. For the same molecule, the inhibition in experiment [7] came out at 3.22%; in experiment [8] it was 0.51%; in experiment [9] it was 4.71%; in experiment [10], 0.14%.

`C[C@@H](Oc1cc(-n2cnc3ccc(OCC4CCN(C)CC4)cc32)sc1C(N)=O)c1ccccc1C(F)(F)F`: the inhibition in experiment [1] was 57.6%; in [2] it was 8.72%; in experiment [3] it was 49.9%; in experiment [4], 0.09%; in [5] it was 22%; in experiment [6], 0.35%. Also, the inhibition was 1.61% in experiment [7], 1.1% in [8], 4.25% in experiment [9] and 8.53% in experiment [10].

`COc1cc2ncn(-c3cc(OCc4ccccc4S(C)(=O)=O)c(C#N)s3)c2cc1OC`: the inhibition was 88.3% in experiment [1]; 34.9% in experiment [2]; 76.6% in [3]; 1.64% in experiment [4]; 8.3% in [5]; 11.7% in [6]. The inhibition was 47.7% in [7], 41.8% in experiment [8], 76.8% in experiment [9] and 25.9% in [10].

Turning to `CS(=O)(=O)CCNCc1nc(-c2ccc3ncnc(Nc4ccc(OCc5cccc(C(F)(F)F)c5)cc4)c3c2)cs1`, the inhibition was 1.92% in experiment [1]; -0.17% in experiment [2]; 1.58% in [3]; 0.45% in experiment [4]; 2.55% in [5]; 3.67% in experiment [6]. In addition, the inhibition in [7] worked out at 7.54%; in experiment [8], 0.84%; in [9] it was 6.94%; in experiment [10], 0.22%.

On to `CCn1c(-c2nonc2N)nc2ccc(F)cc21`, for which the inhibition in experiment [1] amounted to 3.73%; in experiment [2], 2.45%; in experiment [3] it was 1.33%; in experiment [4] it was 1.93%; in experiment [5], 8.51%; in experiment [6], 3.42%. The inhibition in experiment [7] was 9.46%; in experiment [8], 2.9%; in [9], 9.38%; in experiment [10], 2.57%.

Regarding `Cc1ccc(C(=O)NC2CC2)cc1-c1ccc2[nH]ncc2c1`, the inhibition was 5.49% in [1]; 1.68% in experiment [2]; 3.83% in experiment [3]; -4.14% in experiment [4]; -5.86% in experiment [5]; -1.37% in experiment [6]. The inhibition in [7] is -1.19%; in experiment [8], 0.44%; in experiment [9], 1.35%; in experiment [10], 2.15%.

For the molecule `CN(C)C(=O)O[C@@H]1CN[C@@H](C#Cc2cc3ncnc(Nc4ccc(OCc5cccc(F)c5)c(Cl)c4)c3s2)C1`, the inhibition in experiment [1] is -0.12%; in experiment [2], 0.74%; in experiment [3], 1.37%; in experiment [4], -0.39%; in experiment [5], 3.35%; in [6], 0.76%. In addition, the inhibition in [7] was determined as 3.62%; in [8], 0.4%; in experiment [9] it was 5.87%; in experiment [10], 0.66%.

Turning to `Cc1nc(-c2ccccc2)n2nc(NCCCN3CCOCC3)ncc12`, the inhibition turned out to be 4.15% in [1]; 1.2% in experiment [2]; 2.72% in experiment [3]; 1.4% in experiment [4]; 1.29% in experiment [5]; 2.43% in [6]. Besides, the inhibition in [7] is 4.9%; in experiment [8], 1.85%; in experiment [9] it was 3.34%; in experiment [10], -0.89%.

Turning to `NS(=O)(=O)c1cccc(Nc2cc(-c3ccc(F)cc3)n[nH]2)c1`, the inhibition worked out at 19% in experiment [1]; 3.62% in experiment [2]; 20.2% in [3]; 0.82% in experiment [4]; 4.1% in experiment [5]; 2.78% in experiment [6]. In addition, the inhibition in experiment [7] is 10.7%; in [8], 3.32%; in experiment [9], 13%; in experiment [10] it was 1.43%.

As for `O=C(Nc1ccc(Oc2ccc3[nH]c(NC(=O)c4ccco4)nc3c2)cc1)Nc1cc(C(F)(F)F)ccc1F`, the inhibition was -0.23% in experiment [1]; 0.1% in experiment [2]; 2.11% in experiment [3]; 0.54% in [4]; 8.57% in [5]; 3.42% in experiment [6]. The inhibition in [7] is 28.4%; in experiment [8], 2.04%; in experiment [9], 37.3%; in experiment [10] it was -0.8%.

`Nc1nccc(-c2c(-c3ccc(F)cc3)ncn2CCCN2CCOCC2)n1`: the inhibition amounted to 8.72% in experiment [1]; 1.4% in [2]; 1.82% in experiment [3]; 9.7% in [4]; 2.83% in experiment [5]; 2.6% in experiment [6]. The inhibition amounted to 7.69% in experiment [7], 1.53% in [8], 0.94% in experiment [9] and 3.08% in [10].

In the case of `Nc1nccc(C#Cc2cncnc2Nc2ccc(OCc3cccc(F)c3)c(Cl)c2)n1`, the inhibition was 11.2% in [1]; 3.04% in [2]; 7.4% in experiment [3]; 2.92% in experiment [4]; 5.11% in [5]; 3.59% in experiment [6]. Besides, the inhibition in experiment [7] turned out to be 14%; in [8], 2.98%; in [9] it was 8.39%; in [10], 1.67%.

Take `CCS(=O)(=O)c1ccc(OC)c(Nc2ncc(-c3cccc(OC)c3)o2)c1`: the inhibition was found to be 2.05% in experiment [1]; 0.15% in experiment [2]; 1.64% in [3]; 2.89% in experiment [4]; 11.4% in [5]; 4.25% in experiment [6]. For the same molecule, the inhibition in experiment [7] was 17%; in [8] it was 1.44%; in experiment [9], 10.6%; in experiment [10], -0.52%.
